Sampled rows, rich in hits. Any-hit rate of the full collection: about 8.6%.
Marburg entry – blocks Marburg virus binding or cell entry; Marburg virus pseudotype entry/binding inhibition, cell-based; Potency, µM (doses to about 49.2 µM), usual class: inhibitors; 18,000 compounds, 6.5% hits; AID 720532
Lassa entry – blocks Lassa virus binding or cell entry; Lassa virus pseudotyped entry inhibition, cell-based qHTS; Potency, µM (titrated, usually from 49.2 µM), usual class: inhibitors; 18,000 compounds, 4.1% hits
Each line names hits and unclear results; the compound was inactive in the other large screens; ! = a repeat was not active. The call rests on the fitted dose curve; tested in HEK293 cells.

N[C@H](Cc1ccccc1)C(=O)O	none
CN1CCC(OC(=O)C(Oc2ccc(Cl)cc2)Oc2ccc(Cl)cc2)CC1	none
CC(C)=CCCC1(C)C=Cc2c(O)c3c(c(CC=C(C)C)c2O1)OC12C(=CCCC1C(C)(C)O[C@@]2(C/C=C(\C)C(=O)O)C(=O)O)C3=O (some centres undefined)	none
O=c1[nH]c(=O)n([C@@H]2O[C@H](CO)[C@@H](O)[C@H]2O)cc1F	Marburg entry inconclusive, Lassa entry 10µM
CC(C(O)c1ccccc1)N(C)CCOC(c1ccccc1)c1ccccc1 (centres undefined)	Marburg entry 8.9µM, Lassa entry 14µM
COc1cccc2c1CCCC2CCCN1CCN(C2CCCCC2)CC1 (centres undefined)	Marburg entry 12.6µM, Lassa entry 22.4µM!
CCOC(=O)CCC(=O)O[C@H]1[C@H](O[C@@H]2[C@@H](C)[C@H](O[C@H]3C[C@@](C)(OC)[C@@H](O)[C@H](C)O3)[C@@H](C)C(=O)O[C@H](CC)[C@@](C)(O)[C@H](O)[C@@H](C)C(=O)[C@H](C)C[C@@]2(C)O)O[C@H](C)C[C@@H]1N(C)C	none
O=P12OCC=C[C@H](C[C@H](CC3C#C3)O1)O2	none (no result: Lassa entry)
COc1cccc([C@@H]2Oc3ccc(Br)cc3C[C@H]2OC(=O)N[C@H]2CCCc3ccccc32)c1	none
COc1cc2c3cc1Oc1cc(ccc1O)C[C@@H]1c4c(cc(OC)c(O)c4Oc4ccc(cc4)C[C@@H]3N(C)CC2)CC[N+]1(C)C	none
CC(C)C1C(=O)N(Cc2cn(Cc3ccco3)nn2)CCS(=O)(=O)N1Cc1ccc(-c2cccc(N(C)C)c2)cc1 (centres undefined)	none
C[C@@H](C(=O)OC1C[C@H]2CC[C@@H](C1)N2C)c1ccc(Br)cc1 (some centres undefined)	Marburg entry inconclusive
CC(C)=CCCC1(C)C=Cc2c(O)c3c(c(CC=C(C)C)c2O1)OC12C(=CC4CC1C(C)(C)OC2(C/C=C(/C)C(=O)O)C4=O)C3=O (centres undefined)	Marburg entry 2.82µM, Lassa entry 5.01µM
C1CCC(NC(=NC2C3CC4CC(C3)CC2C4)N2CCOCC2)CC1 (centres undefined)	Marburg entry 14µM, Lassa entry inconclusive
O=C(O)P(=O)(O)O	none
C=CCCCCCCCCCCC/C=C/C(O)COC(C)=O (centres undefined)	Marburg entry inconclusive
CC(NN)c1ccccc1 (centres undefined)	none
NC(C(=O)O)c1ccc(P(=O)(O)O)cc1 (centres undefined)	none
CCCCCCCC1=Cc2ccccc2C(CC(=O)c2ccccc2)N1C(=O)OC (centres undefined)	Marburg entry inconclusive
Cc1c(C(=O)NCC2(N3CCOCC3)CCCCCC2)cnn1-c1nccc(-c2ccccc2F)n1	Marburg entry 11.2µM
NC(N)=NCCC[C@H](NC(=O)[C@@H](N)Cc1ccc(O)cc1)C(=O)O	none
CCCCCCCCCCCCCCOc1ccc(C(=O)O)o1	Marburg entry inconclusive, Lassa entry 0.56µM
COc1cccc(CS(=O)(=O)c2ccccc2)c1	none
CC[C@@]1([C@@H]2O[C@@H]([C@H]3O[C@@](O)(CO)[C@H](C)C[C@@H]3C)C[C@@H]2C)CC[C@H]([C@]2(C)CC[C@]3(C[C@H](O)[C@@H](C)[C@@H]([C@@H](C)[C@@H](OC)C(C)C(=O)O)O3)O2)O1 (some centres undefined)	Marburg entry 0.28µM, Lassa entry 0.45µM
CCn1c(-c2cccnc2)nc2cc(NC(=O)COC)cc(C(=O)N3CC[C@@H]4CCCC[C@H]4C3)c21	none
CCCC[C@@H](C=O)NC(=O)[C@H](CC(C)C)NC(=O)[C@H](CC(C)C)NC(C)=O	Marburg entry 0.089µM, Lassa entry 10µM
CN1[C@@H]2CC[C@H]1CC(O[C@@H](c1ccccc1)c1ccc(Cl)cc1)C2 (some centres undefined)	Marburg entry 4.5µM, Lassa entry 10µM
F/C(COc1ccc2c(c1)[nH]c1ccccc12)=C1/CN2CCC1CC2	Marburg entry 13µM, Lassa entry inconclusive
CCCCCCCCCCCCCCCC[N+](C)(C)Cc1ccccc1	Marburg entry 25µM, Lassa entry inconclusive
Cc1ncc2c(c1CNC(=O)c1ccc3c(c1)OCO3)CCN(C(=O)C1Cc3ccccc3O1)C2 (centres undefined)	none
O=C1CCCC1C(O)c1ccc2ccccc2c1 (centres undefined)	Marburg entry inconclusive
O=C(O)Cc1ccc(CCNS(=O)(=O)c2ccc(Cl)cc2)cc1	none
CCOc1ccc(C=C2SC(=O)N(CCN)C2=O)cc1	Marburg entry 11µM, Lassa entry 13µM
COc1cc2oc(=O)cc(-c3ccc(-c4cccc(N)c4)cc3)c2c(OC)c1OC	Marburg entry inconclusive
CCCCCCCC1=CC2=C(Cl)C(=O)C(C)(OC(C)=O)C(=O)C2=CN1C (centres undefined)	none
NCC1CCC(C(=O)Oc2ccc(CCC(=O)O)cc2)CC1 (centres undefined)	none
c1csc(C2(N3CCCCC3)CCCCC2)c1	none
CC(=O)[C@@]1(O)[C@H](O)CC2C3CCC4CC(O)CC[C@]4(C)C3CC[C@@]21C (some centres undefined)	none
COc1cc(C)c(Cc2cnc(N)nc2N)cc1OC	none
COC1=CC(=O)O[C@@H](/C=C\c2ccccc2)C1	none
CCCCCC(=O)N1C[C@@H](n2cc(COC(=O)c3ccccc3)nn2)[C@H](O)C[C@H]1c1ccc(Cl)cc1	Marburg entry inconclusive
CC(=O)N[C@@H](CC(C)C)C(=O)N[C@@H](CC(C)C)C(=O)N[C@H](C=O)CCCN=C(N)N	Marburg entry 0.11µM
Cc1cccc(-c2nn(C(=S)Nc3ccccc3)cc2-c2ccnc3ccccc23)n1	none
CCN(CC)CCOc1ccc(Cc2ccccc2)cc1	Marburg entry 10µM
CC(NCCC(c1ccccc1)c1ccccc1)c1ccccc1 (centres undefined)	Marburg entry 11µM, Lassa entry inconclusive
CN(C)CCn1nnnc1SCC1=C(C(=O)O)N2C(=O)[C@@H](NC(=O)Cc3csc(N)n3)[C@H]2SC1	none
CC[C@H]1[C@@H]2C=C[C@@H]3[C@H]4C/C=C\C(=O)NCCC[C@@H]5NC(=O)C(=C5O)C(=O)CC[C@@H]4C[C@@H]3[C@H]2C[C@H]1C	Marburg entry 14µM, Lassa entry 28µM
C[C@@]12CC(=O)C3=C(CCCC3=O)N1CCc1ccccc12	none
COc1ccc2[nH]cc(CCN(C)C)c2c1	none
CC(C)c1c(C(=O)N(C)Cc2cccc3ncccc23)cnn1-c1nccc(-c2ccco2)n1	none

Screening results as filed in PubChem.
